High-throughput results deposited in PubChem by National Center for Advancing Translational Sciences (NCATS).
Compounds with a hit are over-represented: about 11% of the library has one in this group of screens.
FLuc inh-1: Photinus pyralis luciferase inhibition; purified P. pyralis luciferase, luminescence, biochemical; Potency, µM (series often up to 115 µM), actives largely listed as inhibitors; 2.5% of 76,000 active; AID 1347043; note: % is set by controls: 0 for no effect and ±100 for the full control effect; nearly all actives have a fitted effect of over 65% in size
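Cell-free enzyme assay, 10nM P. pyralis luciferase, luciferin and ATP each at 10uM. Inhibition profiled over a 6-point titration, read as luminescence.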
HEK293 tox: HEK 293 cell cytotoxicity; HEK 293 viability, ATP luminescence (CellTiter-Glo), 48-72 h; Potency, µM (titrated, usually from 115 µM), without a hit: at the top dose activity change, negative = cytotoxicity, most hits filed as inhibitors; 6.6% of 94,000 active; AID 1345083; note: % is set by controls: 0 for no effect and ±100 for the full control effect; nearly all actives have a fitted effect of over 60% in size
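HEK 293 seeded at 250 cells/well receive compound via pintool. After 48 or 72 hr at 37 degree Celsius, 5% CO2 and 95% humidity, CellTiter-Glo is dispensed and luminescence read following 10 min at room temperature.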
3T3 cytotox: cytotoxic compounds in NIH 3T3 cells; 4.3% of 94,000 active; Potency, µM (series often up to 96.7 µM), for the others: at the top dose activity change, negative = cytotoxicity, hits mostly inhibitors; AID 1345082; NIH 3T3 viability, CellTiter-Glo ATP luminescence, 48-72 h; note: % is set by controls: 0 for no effect and ±100 for the full control effect; nearly all actives have a fitted effect of over 55% in size
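Cytotoxicity was measured by CellTiter-Glo ATP luminescence after 48 or 72 h compound exposure at 37 °C. Mouse NIH 3T3 fibroblasts were seeded at 400 cells/well and dosed by 23 nL pin transfer.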
NPR1 antag: blocks ANP-stimulated signaling of human Npr1 receptor. 1.6% of 76,000 active. Potency, µM (series often up to 46.3 µM), for inactives: at the highest dose activity change, negative = inhibition, hits mostly inhibitors. P16066. HEK293 hNpr1 GloSensor cGMP, ANP-stimulated luminescence; calls by dose curve; note: % is set by controls: 0 for no effect and ±100 for the full control effect; nearly all actives have a fitted effect of over 60% in size
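HEK293 cells stably expressing human Npr1 and cGMP GloSensor pGS-40F, loaded 2 h with 2% GloSensor reagent, given compound 30 min at room temperature. Luminescence read before and 20 min after 0.1 nM hNppA.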
FLuc SDR no ATP: firefly luciferase binding stabilization, ATP absent; shares compounds with FLuc inh-1; Purified FLuc-C-HiBiT, Nano-Glo HiBiT luminescence, no ATP; Potency, µM (doses to about 32.7 µM), for the others: top-dose activation (signal gain), usual class: activators; 7.8% of 1,300 active; AID 1963318; note: nearly all actives have a fitted effect of over 55% in size
FLuc SDR ATP: firefly luciferase binding stabilization, ATP added | 8.7% of 1,300 active | Potency, µM (series often up to 32.7 µM), inactives show at the highest dose activation (gain of signal), hits mostly activators | shares compounds with FLuc inh-1 | AID 1963319 | purified FLuc-C-HiBiT + ATP, HiBiT complementation luminescence;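 note: signal reports ligand binding via conformational change of the enzyme rather than luciferase catalysis; % of control where 0% means no effect; nearly all actives have a fitted effect of over 55% in size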
FLuc inh-2: firefly luciferase enzyme inhibition; purified FLuc-C-HiBiT enzyme, luciferin luminescence; Potency, µM (doses to about 32.7 µM), for the others: at the top dose activity change, negative = inhibition, usual class: inhibitors; shares compounds with FLuc inh-1; 42% of 1,300 active; note: % is set by controls: 0 for no effect and ±100 for the full control effect; nearly all actives have a fitted effect of over 70% in size
An asterisk follows results filed as active; [ ] = remark or other dose. Unless noted, calls come from the whole dose curve; as a rule, active = well fitted curve in the direction sought with a large enough effect; inconclusive = small, poorly fitted or top-dose-only effect, or another doubt; inactive = no such curve, though single readings can be large; an effect the other way counts as inactive or inconclusive. Potency is the fitted concentration of half-maximal effect.

What do the screens show for `COc1ccc(CN2C(=O)[C@H](OC)[C@@H]2C2=CCN(C(=O)c3ccnn3C)CC2)cc1`?
HEK293 tox: -7%; 3T3 cytotox: -20%

Results for O=C(NCCOc1ccccc1)c1cnc2n1CCN(Cc1ccc3[nH]ccc3c1)CC2 ?
FLuc inh-1: inactive; HEK293 tox: inconclusive; 3T3 cytotox: inconclusive; NPR1 antag: 0%[70.6 µM]

How did CC(=O)N[C@H]1C[C@@H](Cc2cc(C(C)(C)C)on2)C1(C)C do in these assays?
FLuc inh-1: inactive; HEK293 tox: 1%[230 µM]; 3T3 cytotox: inconclusive; NPR1 antag: 3%[70.6 µM]

How did O=C(NCc1cccs1)C1CCN(C(=O)c2ccc(-c3cncnc3)cc2)CC1 do in these assays?
HEK293 tox: -1%; 3T3 cytotox: -12%

What do the screens show for `Nc1ncnc2c1ncn2[C@H]1O[C@H](CO)[C@@H](O)[C@@H]1O`?
FLuc SDR no ATP: 11%; FLuc SDR ATP: 10%; FLuc inh-2: 2%

Results for COc1ccc(-c2cc(N3CCCC(NC(=O)c4cccs4)C3)n[nH]2)cc1 (stereo unspecified) ?
FLuc inh-1: 14µM*; HEK293 tox: inconclusive; 3T3 cytotox: inconclusive; NPR1 antag: -18%; FLuc SDR no ATP: 21%; FLuc SDR ATP: 13%; FLuc inh-2: inconclusive

How did CC1CCN(C(=O)c2ccccc2OCC2CCCN(C(=O)C3CCOCC3)C2)CC1 (stereo unspecified) do in these assays?
HEK293 tox: -13%; 3T3 cytotox: inconclusive

Results for CCOc1ccc(-c2cc3c(=O)n(CCNC(=O)c4cccc5[nH]ccc45)ccn3n2)cc1 ?
FLuc inh-1: 7.9µM*; HEK293 tox: 22µM*; 3T3 cytotox: 28µM*; NPR1 antag: -27%; FLuc SDR no ATP: inconclusive; FLuc SDR ATP: inconclusive; FLuc inh-2: 5.6µM*

Results for CC(=O)N1CCNc2cc(-c3cccc(F)c3)ncc2C1 ?
FLuc SDR no ATP: 21%[65.7 µM]; FLuc SDR ATP: 16%[65.7 µM]; FLuc inh-2: inconclusive

What do the screens show for `c1ccc(COc2cccc(-c3nc4ccccc4s3)c2)cc1`?
FLuc SDR no ATP: 26%; FLuc SDR ATP: 18%; FLuc inh-2: 5µM*

How did Cc1ccc2nc(-c3ccc(NC(=O)CSc4nnc(C)s4)cc3)sc2c1 do in these assays?
FLuc SDR no ATP: 16%; FLuc SDR ATP: 15%; FLuc inh-2: 0.62µM*

How did Cc1ccc2nc(-c3ccc(NC(=O)C(F)(F)F)cc3)sc2c1 do in these assays?
FLuc SDR no ATP: 28%; FLuc SDR ATP: inconclusive; FLuc inh-2: 0.79µM*

How did COc1ccc2nc(-c3cccc(C(C)=O)c3)sc2c1 do in these assays?
FLuc SDR no ATP: 12µM*; FLuc SDR ATP: inconclusive; FLuc inh-2: 1.2µM*

What do the screens show for `COc1ccc(C(=O)N2CCC3(CC(C(C)C)=NO3)C2)cc1` (stereo unspecified)?
HEK293 tox: 1%; 3T3 cytotox: 0%

Results for c1cncc(-c2ccnc(NCC(c3cccnc3)N3CCCCC3)n2)c1 (stereo unspecified) ?
FLuc inh-1: inactive; HEK293 tox: inactive; 3T3 cytotox: -17%; NPR1 antag: -1%

What do the screens show for `Cc1cn2nc(C(=O)Nc3ccc(C(=O)NCCc4cccs4)cc3)cc2c(=O)[nH]1`?
FLuc inh-1: 4.5µM*; HEK293 tox: 16%; 3T3 cytotox: 5%; NPR1 antag: -6%; FLuc SDR no ATP: inconclusive; FLuc SDR ATP: inconclusive; FLuc inh-2: 8.8µM*

How did COc1cccc(Nc2ccc(CN3CCC(C)(NC(C)=O)C3)cc2)c1 (stereo unspecified) do in these assays?
FLuc inh-1: 4µM*; HEK293 tox: inconclusive; 3T3 cytotox: 89µM*; NPR1 antag: inconclusive; FLuc SDR no ATP: 10%[49.3 µM]; FLuc SDR ATP: 14%[49.3 µM]; FLuc inh-2: inconclusive

What do the screens show for `Cc1ncoc1C(=O)N1CCCN(Cc2ccncc2)C(c2ccccc2)CC(=O)NCC1` (stereo unspecified)?
FLuc inh-1: inactive; HEK293 tox: inactive; 3T3 cytotox: -10%; NPR1 antag: -1%

How did CC(C)NC(=O)C1CCN(C(=O)c2ncn3c2COC(c2ccccc2)C3)CC1 (stereo unspecified) do in these assays?
FLuc inh-1: 3.5µM*; HEK293 tox: -8%; 3T3 cytotox: -12%; NPR1 antag: 0%; FLuc SDR no ATP: 13%; FLuc SDR ATP: 4.4µM*; FLuc inh-2: 3.5µM*

How did Clc1cccc(Nc2cc3c(cn2)CN(Cc2cccnc2)CCN3)c1 do in these assays?
FLuc inh-1: 1.3µM*; HEK293 tox: 32µM*; 3T3 cytotox: inconclusive; NPR1 antag: inconclusive; FLuc SDR no ATP: inconclusive; FLuc SDR ATP: inconclusive; FLuc inh-2: 13µM*

How did CCc1n[nH]c(CC2CCN(C(=O)Nc3ccc4c(c3)OCCO4)CC2)n1 do in these assays?
FLuc inh-1: 7.9µM*; HEK293 tox: 3%; 3T3 cytotox: inactive; NPR1 antag: -28%; FLuc SDR no ATP: 21%; FLuc SDR ATP: 16%; FLuc inh-2: inconclusive

How did C[S+](=O)([O-])NC1CCN(c2ccc3nnc(-c4ccccc4)n3n2)CC1 do in these assays?
HEK293 tox: -5%; 3T3 cytotox: -7%

How did O=C(N1CCCC(c2nnnn2-c2ccccc2)C1)C1(c2ccccc2)CC1 (stereo unspecified) do in these assays?
HEK293 tox: -25%; 3T3 cytotox: inconclusive

How did COc1ccc(-c2nc3cc(C(=O)N4CCOCC4)ccc3o2)cn1 do in these assays?
HEK293 tox: 0%; 3T3 cytotox: -23%

Results for CCOc1ccc(NC(=O)C2CCN(C(=O)c3ncn4c3COC(c3ccccc3)C4)CC2)cc1 (stereo unspecified) ?
FLuc inh-1: 13µM*; HEK293 tox: 16%; 3T3 cytotox: inactive; NPR1 antag: -5%; FLuc SDR no ATP: 13%; FLuc SDR ATP: inconclusive; FLuc inh-2: 7µM*

How did Cn1c(COc2cccc(C(F)(F)F)c2Cl)nnc1C1CC(N)C1 (stereo unspecified) do in these assays?
FLuc inh-1: inactive; HEK293 tox: -20%; 3T3 cytotox: inconclusive; NPR1 antag: -21%
